Results published in PubChem BioAssay AID1159580 (chemical genetic matrix, 2015).
Several values for one entry are separate records, joined by “and”; a condition that tells them apart may be missing. Equal entries are not always repeated. About 2,000 (36%) of roughly 5,500 compounds were called active. Roughly 18% stayed inconclusive and do not appear here. No stated cut-off is given here; in the data, active means normalized growth mostly below about 0.91 (no sharp cut-off); inconclusive means no clear call, values can overlap the other calls; inactive means mostly above about 0.92. Some of the results follow.

Test: chemical genetic growth profiling, strain panel (AID 1159580);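 further: tested at 20 µM; growth read once vehicle control cultures reached saturation at 30 °C; 1 = growth at the plate median or of vehicle wells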
Details: S. cerevisiae deletion strains, growth OD

Measured: normalized growth

COc1ccccc1OCC(O)CO (stereo not drawn)
inactive: locus YAL021C, strain ccr4, stronger effect = lower value 1.02 | locus YAL026C, strain drs2, stronger effect = lower value 1.02 | locus YAL030W, strain snc1, stronger effect = lower value 1.02 | locus YBL061C, strain skt5, stronger effect = lower value 1.02 | locus YBR009C, strain hhf1, stronger effect = lower value 1.02 | locus YBR021W, strain FUR4, stronger effect = lower value 1.02 | locus YBR023C, strain chs3, stronger effect = lower value 1.02 | locus YBR171W, strain sec66, stronger effect = lower value 1.04 | locus YBR229C, strain ROT2, stronger effect = lower value 1 | locus YBR231C, strain swc5, stronger effect = lower value 1.02 | locus YBR279W, strain paf1, stronger effect = lower value 1.03 | locus YCL011C, strain gbp2, stronger effect = lower value 1.02 | locus YCL016C, strain dcc1, stronger effect = lower value 1.02 | locus YCL029C, strain bik1, stronger effect = lower value 0.972 | locus YCL061C, strain MRC1, stronger effect = lower value 1.03 | locus YCL069W, strain vba3, stronger effect = lower value 1.01 | locus YCR088W, strain abp1, stronger effect = lower value 1.02 | locus YDL005C, strain med2, stronger effect = lower value 1.04 | locus YDL035C, strain GPR1, stronger effect = lower value 1.02 | locus YDL040C, strain nat1, stronger effect = lower value 1.02 | locus YDL074C, strain BRE1, stronger effect = lower value 1 | locus YDL101C, strain DUN1, stronger effect = lower value 1.01 | locus YDL134C, strain PPH21, stronger effect = lower value 0.997 | locus YDL185W, strain tfp1, stronger effect = lower value 1 | locus YDL192W, strain arf1, stronger effect = lower value 1 | locus YDR001C, strain nth1, stronger effect = lower value 1.02 | locus YDR069C, strain doa4, stronger effect = lower value 1.02 | locus YDR101C, strain arx1, stronger effect = lower value 0.972 | locus YDR137W, strain rgp1, stronger effect = lower value 1.03 | locus YDR159W, strain sac3, stronger effect = lower value 1.02 | locus YDR162C, strain NBP2, stronger effect = lower value 1.01 | locus YDR195W, strain ref2 1.02 | locus YDR297W, strain sur2, stronger effect = lower value 1.02 | locus YDR318W, strain mcm21, stronger effect = lower value 1.02 | locus YDR334W, strain swr1, stronger effect = lower value 1.03 | locus YDR335W, strain msn5, stronger effect = lower value 1.03 | locus YDR388W, stronger effect = lower value 0.99 | locus YDR392W, strain spt3, stronger effect = lower value 0.987 | locus YDR502C, strain sam2, stronger effect = lower value 1.02 | locus YEL003W, strain gim4, stronger effect = lower value 1.01 | locus YEL037C, strain rad23, stronger effect = lower value 1.02 | locus YEL061C, strain CIN8 (second series), stronger effect = lower value 1.02 | locus YEL061C, strain CIN8, stronger effect = lower value 1.03 | locus YER015W, strain faa2, stronger effect = lower value 1.02 | locus YER016W, strain bim1, stronger effect = lower value 1.04 | locus YER110C, stronger effect = lower value 0.988 | locus YER111C, strain swi4, stronger effect = lower value 1.02 | locus YER155C, strain BEM2 (second series), stronger effect = lower value 1.02 | locus YER155C, strain BEM2, stronger effect = lower value 1.01 | locus YER167W, strain BCK2, stronger effect = lower value 1 | locus YFR010W, strain ubp6, stronger effect = lower value 1.02 | locus YGL078C, strain dbp3, stronger effect = lower value 1.02 | locus YGL086W, strain mad1, stronger effect = lower value 1 | locus YGL167C, strain pmr1, stronger effect = lower value 1.02 | locus YGL173C, strain kem1, stronger effect = lower value 1.02 | locus YGL227W, strain vid30, stronger effect = lower value 1.03 | locus YGL240W, strain doc1, stronger effect = lower value 1.03 | locus YGL248W, strain PDE1, stronger effect = lower value 1.01 | locus YGL253W, strain hxk2, stronger effect = lower value 1.01 | locus YGR078C, strain PAC10, stronger effect = lower value 1.01 | locus YGR135W, strain pre9, stronger effect = lower value 1.04 | locus YGR252W, strain gcn5, stronger effect = lower value 1.22 | locus YHR013C, strain ard1, stronger effect = lower value 1.04 | locus YHR027C, strain rpn1, stronger effect = lower value 1.01 | locus YHR030C, strain SLT2, stronger effect = lower value 1 and 0.993 | locus YHR079C, strain IRE1 (second series), stronger effect = lower value 0.988 | locus YHR079C, strain IRE1, stronger effect = lower value 0.965 | locus YHR094C, strain hxt1, stronger effect = lower value 0.978 | locus YHR129C, strain ARP1, stronger effect = lower value 0.964 | locus YHR142W, strain chs7, stronger effect = lower value 1.03 | locus YHR200W, strain rpn10, stronger effect = lower value 1.01 | locus YIL066C, strain RNR3, stronger effect = lower value 1 | locus YIL073C, strain SPO22, stronger effect = lower value 1.05 | locus YIL125W, strain kgd1, stronger effect = lower value 1.01 | locus YIR030C, strain dcg1, stronger effect = lower value 0.99 | locus YJL092W, strain hpr5, stronger effect = lower value 1.03 | locus YJL095W, strain BCK1 (second series), stronger effect = lower value 1.02 | locus YJL095W, strain BCK1, stronger effect = lower value 1.03 and 0.964 | locus YJL115W, strain asf1, stronger effect = lower value 1.02 | locus YJL129C, strain trk1, stronger effect = lower value 1.04 | locus YJL134W, strain LCB3, stronger effect = lower value 1 | locus YJL154C, strain vps35, stronger effect = lower value 1.01 | locus YJL164C, strain tpk1, stronger effect = lower value 1.02 | locus YJL166W, strain qcr8, stronger effect = lower value 1.03 | locus YJL168C, strain set2, stronger effect = lower value 0.986 | locus YJL187C, strain SWE1 (second series), stronger effect = lower value 1.01 | locus YJL187C, strain SWE1, stronger effect = lower value 1.05 | locus YJR043C, strain POL32, stronger effect = lower value 1.01 | locus YJR066W, strain TOR1, stronger effect = lower value 0.924 | locus YKL009W, strain mrt4, stronger effect = lower value 1.01 | locus YKL068W, stronger effect = lower value 1.01 | locus YKL085W, strain MDH1 (second series), stronger effect = lower value 0.999 | locus YKL085W, strain MDH1, stronger effect = lower value 0.999 | locus YKL160W, strain elf1, stronger effect = lower value 1.02 | locus YKR001C, strain vps1, stronger effect = lower value 0.998 | locus YKR026C, strain gcn3, stronger effect = lower value 1.02 | locus YKR091W, strain srl3, stronger effect = lower value 1.02 | locus YLL001W, strain dnm1, stronger effect = lower value 1.02 | locus YLL026W, stronger effect = lower value 1.02 | locus YLL041C, strain sdh2, stronger effect = lower value 1.01 | locus YLR027C, strain aat2, stronger effect = lower value 1.01 | locus YLR039C, strain RIC1, stronger effect = lower value 1.02 | locus YLR058C, strain SHM2, stronger effect = lower value 1.01 | locus YLR102C, strain apc9, stronger effect = lower value 0.982 | locus YLR113W, strain HOG1, stronger effect = lower value 0.999 | locus YLR221C, strain rsa3, stronger effect = lower value 1.01 | locus YLR258W, strain gsy2, stronger effect = lower value 1.01 | locus YLR262C, strain YPT6 (second series), stronger effect = lower value 1.02 | locus YLR262C, strain YPT6, stronger effect = lower value 1.04 | locus YLR268W, strain sec22, stronger effect = lower value 1.01 | locus YLR320W, strain mms22, stronger effect = lower value 1.03 | locus YLR330W, strain CHS5, stronger effect = lower value 1.02 | locus YLR342W, strain FKS1 (second series), stronger effect = lower value 1.01 | locus YLR342W, strain FKS1, stronger effect = lower value 1.02 | locus YLR357W, strain rsc2, stronger effect = lower value 1.03 | locus YLR370C, strain arc18, stronger effect = lower value 1.02 | locus YLR371W, strain rom2, stronger effect = lower value 0.965 | locus YLR384C, strain iki3, stronger effect = lower value 1.02 | locus YLR418C, strain cdc73, stronger effect = lower value 1.06 | locus YML016C, strain PPZ1, stronger effect = lower value 1 | locus YML032C, strain rad52, stronger effect = lower value 1.01 | locus YML120C, strain ndi1, stronger effect = lower value 1.02 | locus YML124C, strain tub3, stronger effect = lower value 0.996 | locus YMR058W, strain fet3, stronger effect = lower value 1.02 | locus YMR078C, strain ctf18, stronger effect = lower value 0.99 | locus YMR125W, strain sto1, stronger effect = lower value 1.06 | locus YMR129W, stronger effect = lower value 1.02 | locus YMR205C, strain PFK2, stronger effect = lower value 1.02 | locus YMR223W, strain ubp8, stronger effect = lower value 1.03 | locus YMR231W, strain pep5, stronger effect = lower value 1.02 | locus YMR307W, strain GAS1, stronger effect = lower value 1.05 | locus YNL067W, strain RPL9B, stronger effect = lower value 1.02 | locus YNL071W, strain lat1, stronger effect = lower value 1.02 | locus YNL153C, strain GIM3, stronger effect = lower value 1.01 | locus YNL183C, strain NPR1, stronger effect = lower value 0.956 | locus YNL209W, strain ssb2, stronger effect = lower value 1.02 | locus YNL233W, strain BNI4, stronger effect = lower value 1.01 | locus YNL248C, strain rpa49, stronger effect = lower value 1.04 | locus YNL250W, strain rad50, stronger effect = lower value 1.02 | locus YNL271C, strain bni1, stronger effect = lower value 1.01 | locus YNL298W, strain CLA4, stronger effect = lower value 1.01 | locus YNL307C, strain MCK1, stronger effect = lower value 0.99 | locus YNL322C, strain KRE1 (second series), stronger effect = lower value 1.04 | locus YNL322C, strain KRE1, stronger effect = lower value 1.01 | locus YNR049C, strain mso1, stronger effect = lower value 1.02 | locus YNR052C, strain pop2, stronger effect = lower value 0.998 | locus YOL012C, strain htz1 0.827 | locus YOL147C, strain pex11, stronger effect = lower value 0.995 | locus YOR001W, strain rrp6, stronger effect = lower value 0.995 | locus YOR061W, strain CKA2, stronger effect = lower value 1.01 | locus YOR069W, strain VPS5, stronger effect = lower value 1.01 | locus YOR070C, strain gyp1, stronger effect = lower value 1.02 | locus YOR080W, strain dia2, stronger effect = lower value 1.04 | locus YOR083W, strain WHI5, stronger effect = lower value 1.02 | locus YOR106W, strain vam3, stronger effect = lower value 1.02 | locus YOR136W, strain idh2, stronger effect = lower value 0.994 | locus YOR144C, strain elg1, stronger effect = lower value 0.993 | locus YOR184W, strain ser1, stronger effect = lower value 1 | locus YOR231W, strain MKK1, stronger effect = lower value 0.991 | locus YOR265W, strain rbl2, stronger effect = lower value 1.02 | locus YOR270C, strain vph1, stronger effect = lower value 1.05 | locus YOR290C, strain snf2, stronger effect = lower value 0.99 | locus YOR316C, strain cot1, stronger effect = lower value 0.986 | locus YPL051W, strain arl3, stronger effect = lower value 1.01 | locus YPL078C, strain atp4, stronger effect = lower value 1.02 | locus YPL106C, strain sse1, stronger effect = lower value 1.01 | locus YPL240C, strain hsp82, stronger effect = lower value 1.02 | locus YPL256C, strain CLN2, stronger effect = lower value 0.977 | locus YPR119W, strain clb2, stronger effect = lower value 0.992 | locus YPR141C, strain kar3, stronger effect = lower value 0.996 | locus YPR163C, strain tif3, stronger effect = lower value 1.01 | locus YPR167C, strain met16, stronger effect = lower value 0.999 | strain wtn01, stronger effect = lower value 1.05
